A number with no mark means an inactive call. Activity calls are given as the source filed them.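 The calls were made as follows, unless noted: active = mean inhibition above 46.5%, the solvent-only control mean plus 3 SD; inactive = the rest.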
What was measured:
[1] = tested on: transactivating tegument protein VP16 (Human herpesvirus 1); test: compounds suppressing VP16-driven luciferase signal – cell-based, luminescence, single concentration, counter-screen for SRC2 inhibitor project (AID 652007; in the data active = inhibition above about 36%); details: cell-based VP16 transactivation luciferase reporter, at 8.9 µM, active compounds read high
[2] = molecular target: Nuclear receptor coactivator 2 (Homo sapiens) (UniProt Q15596); test: inhibition of GAL4-SRC2 driven luciferase expression – cell-based, luminescence, HEK293, triplicate, confirmation (AID 652008); details: HEK293 GAL4-SRC2 luciferase reporter, at 8.9 µM, active compounds read high;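 also: 0% = DMSO-treated cells and 100% = Gossypol at 36 µM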
Sequence of Nuclear receptor coactivator 2 (Homo sapiens) (Q15596 whole entry, looked up, the tested form may be a part): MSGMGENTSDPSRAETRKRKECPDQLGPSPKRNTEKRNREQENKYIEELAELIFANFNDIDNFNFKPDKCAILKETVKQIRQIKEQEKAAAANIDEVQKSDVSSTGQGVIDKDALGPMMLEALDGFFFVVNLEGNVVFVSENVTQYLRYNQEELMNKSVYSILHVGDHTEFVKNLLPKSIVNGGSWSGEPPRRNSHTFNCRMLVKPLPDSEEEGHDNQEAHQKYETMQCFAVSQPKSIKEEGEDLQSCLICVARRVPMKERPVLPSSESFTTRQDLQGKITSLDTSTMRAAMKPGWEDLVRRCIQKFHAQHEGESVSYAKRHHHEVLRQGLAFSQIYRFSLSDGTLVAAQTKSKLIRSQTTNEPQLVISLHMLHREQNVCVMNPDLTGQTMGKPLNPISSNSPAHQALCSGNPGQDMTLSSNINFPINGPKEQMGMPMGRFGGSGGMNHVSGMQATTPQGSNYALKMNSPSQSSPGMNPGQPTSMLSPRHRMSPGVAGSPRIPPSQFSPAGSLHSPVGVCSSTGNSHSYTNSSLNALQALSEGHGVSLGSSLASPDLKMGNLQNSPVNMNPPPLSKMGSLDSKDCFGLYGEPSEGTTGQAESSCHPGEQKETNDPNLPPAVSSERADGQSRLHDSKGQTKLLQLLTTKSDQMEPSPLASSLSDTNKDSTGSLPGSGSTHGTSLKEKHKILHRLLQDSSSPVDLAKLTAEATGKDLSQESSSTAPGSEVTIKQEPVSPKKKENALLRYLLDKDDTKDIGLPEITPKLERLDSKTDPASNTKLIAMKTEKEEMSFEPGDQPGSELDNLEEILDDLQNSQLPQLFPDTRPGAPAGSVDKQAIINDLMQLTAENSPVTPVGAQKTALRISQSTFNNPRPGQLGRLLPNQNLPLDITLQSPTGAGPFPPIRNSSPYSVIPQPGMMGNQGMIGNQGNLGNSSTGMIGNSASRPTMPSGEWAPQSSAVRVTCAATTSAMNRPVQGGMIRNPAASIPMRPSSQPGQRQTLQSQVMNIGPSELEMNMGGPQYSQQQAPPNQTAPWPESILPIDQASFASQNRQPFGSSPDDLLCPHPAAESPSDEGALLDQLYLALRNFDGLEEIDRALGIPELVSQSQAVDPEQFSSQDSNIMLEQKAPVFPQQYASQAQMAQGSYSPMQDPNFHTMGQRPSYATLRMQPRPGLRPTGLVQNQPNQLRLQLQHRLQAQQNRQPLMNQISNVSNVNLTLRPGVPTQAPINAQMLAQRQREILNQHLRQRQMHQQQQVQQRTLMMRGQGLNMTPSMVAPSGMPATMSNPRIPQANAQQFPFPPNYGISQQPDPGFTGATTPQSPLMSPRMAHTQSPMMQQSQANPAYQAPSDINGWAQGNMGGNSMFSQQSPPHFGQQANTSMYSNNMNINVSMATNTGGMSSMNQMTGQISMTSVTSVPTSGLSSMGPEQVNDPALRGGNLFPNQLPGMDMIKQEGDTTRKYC

SMILES	inhibition [1]	inhibition [2]
O=C(NCCc1ccccc1)c1ccc2c(c1)OCO2	-13.4%	16.7%
C[C@@H]1CN([C@H](C)CO)C(=O)c2cc(NC(=O)Nc3ccc(C(F)(F)F)cc3)ccc2O[C@H]1CN(C)S(=O)(=O)c1ccccc1	18.9%	32.9%
O=C(NC12CC3CC(CC(C3)C1)C2)C1CC(=O)N(c2ccccc2)C1 (stereo unspecified)	9.52%	-0.38%
CC1(C)CC(=O)C/C(=N/Nc2nc3ccccc3s2)C1	-61.5%	-13.5%
CN1/C(=C/C=C/c2n(C)c3cc([N+](=O)[O-])c([N+](=O)[O-])cc3[n+]2C)C(C)(C)c2ccccc21	3.99%	-3.59%
O=C(Cc1ccc(-c2ccccc2)cc1)NNC(=S)NCc1ccco1	-22.3%	-9.18%
COc1ccccc1C(=O)NCc1ccc(-c2nc3ccccc3s2)cc1	-14%	22.1%
N=c1nc(SCCC(=O)O)ss1	14.4%	51.7% (active)
CC(OC(=O)C1=COCCO1)C(=O)Nc1ccc(Cl)cn1 (stereo unspecified)	-6.28%	-20.4%
COc1ccc(CNCCNC(=O)c2cccs2)c(OC)c1OC	8.76%	9.01%
O=C(N/N=C/c1ccc([N+](=O)[O-])s1)c1ccccc1	34.9%	24.6%
CCN(CC)CCNC(=O)c1ccc(NC(=O)c2ccc(S(=O)(=O)N3CCCC3)cc2)cc1	-4.61%	-8.26%
O=C(c1ccc(Cl)cc1)C(CN1CCCCC1)c1ccccc1 (stereo unspecified)	32.9%	57.8% (active)
CCOC(=O)c1[nH]c(=S)n(-c2ccccc2)c1C(=O)OCC	-1.17%	-17.4%
COc1ccc(/C=C2\SC(=S)N(CCCC(=O)Nc3ccc(O)cc3)C2=O)cc1	52.4% (active)	35.3%
Cc1[nH]nc(-c2cccnc2)c1N=NN(C)C	10.9%	41.1%
Cc1ccc(C)c(NC(=O)COc2coc(CN3CCc4ccccc4C3)cc2=O)c1	-2.11%	22.7%
COCc1cc(C)[nH]c(=O)c1C(=O)NC12CC3CC(CC(C3)C1)C2	15.4%	-11%
O=C(N/N=C\c1cc(Br)c(Br)o1)C1COc2ccccc2O1 (stereo unspecified)	-16.1%	-4.84%
Cc1ccc(NCC(=O)Nc2cccc(F)c2)cc1S(=O)(=O)N1CCCCCC1	15.9%	3.72%
CCc1cc(CNC(=O)c2ccc3nc(Cc4ccc(OC)c(OC)c4)oc3c2)on1	9.61%	26.6%
Cc1cc(Cl)ccc1OCCCC(=O)NO	6.12%	32.7%
Cc1c(C)n(Cc2ccccc2)c2ncnc(Cl)c12	19.1%	39.9%
Cc1sc(NC(=O)CSc2nnnn2C(C)C)c(C#N)c1C	2.68%	-4.47%
CCCc1ncc(CN2CCC(C(=O)Nc3cccc(-c4cscn4)c3)CC2)cn1	12.2%	15.5%

SMILES	inhibition [1]	inhibition [2]
COc1ccc(C#Cc2ccc3c(c2)[C@H]2[C@H](CCN2S(=O)(=O)c2ccccc2F)[C@H](CO)N3C)cc1	-5.48%	8.22%
CC(=NNc1ccc2ccccc2n1)c1ccccn1	83.8% (active)	89.3% (active)
C=C1C(=O)[C@@]23[C@H](O)C[C@@H]4C(C)(C)CC[C@H](O)[C@]4(C)[C@@H]2C[C@H](O)[C@@H]1[C@H]3O	4.46%	54% (active)
Cc1cccc(C(=O)Nc2ccc(CC(=O)O)cc2)c1	-2.26%	26.9%
O=C(NN1CCOCC1)c1ccco1	-7.57%	-31.5%
Cn1c(=O)c(=O)n(C)c2cc(S(=O)(=O)Nc3ccc4c(c3)OCCO4)ccc21	-4.82%	47.5% (active)
CC(C)(C)c1ccc(SCCc2ccncc2)cc1	-28.2%	-4.99%
O=C(Nc1nc2ccccc2s1)c1ccc(N2CCCCC2)c([N+](=O)[O-])c1	-57.5%	10%
Cc1ccc2c(c1)nnn2C1CCN(CC(=O)N(c2ccccc2)c2ccccc2)CC1	14.5%	33.7%
c1ccc(C2=Nn3c(nnc3-c3ccncc3)SC2)cc1	-2.29%	34.6%
CCOc1ccc(NS(=O)(=O)c2ccc(C(=O)NC3CCN(Cc4ccccc4)CC3)cc2)cc1	-3.23%	8.19%
O=C(NCc1ccc(Cl)c(Cl)c1)c1cc(C2CCCCN2C(=O)CCc2ccccc2)on1 (stereo unspecified)	-6.3%	12.6%
Nn1c(SCC(=O)Nc2cc(C(F)(F)F)ccc2Cl)nncc1=O	3.78%	-1.26%
COc1ccc(N2CCN(C3CCCN(S(=O)(=O)c4ccc(C)cc4C)C3)CC2)cc1 (stereo unspecified)	-13%	29.6%
O=C(CCl)N(c1ccccc1)c1ccccc1	9.78%	44.2%
O=C(O)c1cccc(CSc2nnc(-c3ccc(Cl)cc3)o2)c1	41.3% (active)	43.1%
COCCn1c(SCC(=O)/C=C2\N(C)c3ccccc3C2(C)C)nnc1-c1ccncc1	-4.56%	8%
Cc1nc(N/N=C/c2ccccn2)sc1C	29.8%	60.2% (active)
Cc1nn(Cc2ccc(C(=O)NC(C)(C)C)o2)c(C)c1Br	5.83%	17.8%
CC(C)c1nnc(NC(=O)c2nc(S(=O)(=O)Cc3ccccc3F)ncc2Cl)s1	16.4%	48% (active)
O=C(CCCN1C(=O)/C(=C/c2ccccc2Cl)SC1=S)NNC(=O)c1cccnc1	34.3%	29.9%
Cc1ccc(NC(=O)CCN2CCCCC2)cc1	-25%	32.5%
Cc1ccc(C(=O)/C=C/Nc2ccccn2)cc1	31.1%	77% (active)
Cc1ccc(C)c(S(=O)(=O)N2CCN(C(=O)C3CCN(c4ncnc5sc(C)c(C)c45)CC3)CC2)c1	15.6%	38.6%
CC(C)(c1ccc(O)cc1)c1ccc(O)c(C(=O)O)c1	-8.08%	-5.54%

SMILES	inhibition [1]	inhibition [2]
Cc1ccc(S(=O)(=O)Nc2ccccc2C(=O)N2CCCC2)cc1	-24.9%	0.98%
O=C(Nc1ccc(F)cc1)c1nc(S(=O)(=O)Cc2ccccc2)ncc1Cl	36.6% (active)	37.9%
O=C(Nc1ncc([N+](=O)[O-])s1)c1ccc2c(c1)OCO2	-5.69%	37.6%
CCCCCc1c(C)nc(N2CCc3ccccc32)[nH]c1=O	-17.3%	14.9%
CCCC(O)(CCC)C(=O)NN(C(=O)CCl)c1ccccc1	8.55%	30.1%
CN(c1ccc(F)cc1)S(=O)(=O)c1ccc(Cl)c(C(=O)Nc2ccncc2)c1	-3.83%	26.5%
COc1ccc(CNn2c(-c3cccs3)nc3ccccc3c2=O)cc1OC	-9.43%	33.2%
Cc1ccc(C2(CCNCc3ccco3)CCOC(C(C)C)C2)cc1 (stereo unspecified)	-11.6%	-20.8%
Cc1sc2ncnc(N3CCC(C(=O)Nc4ccc(S(N)(=O)=O)cc4)CC3)c2c1C	-3.11%	30.8%
Cc1ccc(S(=O)(=O)C(NC(=O)c2ccccc2)=C(Cl)Cl)cc1	14.1%	16.8%
O=C(NCCS(=O)(=O)N1CCN(c2ccc(F)cc2)CC1)c1ccc(Br)o1	-22.6%	-4.89%
O=C(COC(=O)c1ccc(Br)o1)NCC(=O)Nc1ccc(F)cc1	-21%	-15.8%
CC(=O)c1ccc(OCCCC(=O)N2CCN(S(=O)(=O)c3ccc(C)cc3C)CC2)cc1	7.87%	0.39%
Cc1c(Cl)sn(-c2ccc(Cl)cc2)c1=O	76.3% (active)	93.4% (active)
O=C1NC(Cc2ccc(O)cc2)c2nc3cc(Cl)ccc3c(=O)n2-c2ncccc21 (stereo unspecified)	-1.01%	-15.2%
CCOc1ccc(C(=O)C(CN2CCOCC2)c2ccccc2)cc1 (stereo unspecified)	14.2%	42.6%
CC(=O)n1cc(N(C(=O)CCl)c2ccccc2)c2ccccc21	51.8% (active)	50.5% (active)
O=C(c1ccco1)N1CCN(C(=O)N2c3ccccc3Sc3ccccc32)CC1	6.34%	14.1%
CN1/C(=C\C=C2/SC(=S)NC2=O)C(C)(C)c2ccccc21	8.01%	15.6%
O=C(CCl)N1c2ccccc2CCc2ccccc21	29.1%	31.7%
COc1ccc2nc(-c3ccc(N)cc3)[nH]c2c1	-62.2%	49.5% (active)
CCOC(=O)c1c(C)[nH]c(C)c1C(=O)COC(=O)c1ccccc1O	2.18%	20.3%
O=C(CCc1ccncc1)N1CCCC(Nc2ccc(F)c(F)c2)C1 (stereo unspecified)	-3.61%	-7.87%

Source: PubChem BioAssay
